Reference: PubChem BioAssay AID463173 (ICCB-Longwood Screening Facility, Harvard Medical School, 2010)
Out of some 52,000 compounds screened, about 1,700 (3.3%) were called active. The list comes from a sample in which actives are over-represented; it also holds similar structures and randomly drawn compounds. A number with no mark means an inactive call. Rule as the data show it: active = survival mostly below about 52% (no sharp cut-off); inactive = mostly above about 56%.

These molecules were tested on Wild type (assay: S. aureus survival, RN4220 and DeltatarO strains – OD600, teichoic acid synthesis inhibitors, primary screen (AID 463173)). Conditions: S. aureus RN4220 wild type/DeltatarO growth, OD600, 18 h, active compounds read low, screened at 18.75 µg/mL (by protocol).

SMILES | survival
O=C(Nc1ccc(OC(F)(F)F)cc1)NC1COc2ccccc2C1 (centres undefined) | -3% (active)
O=C(NCc1ccc(F)cc1)c1ccc2oc(=O)n(Cc3ccccc3)c2c1 | -4% (active)
O=C(c1ccco1)n1nc(-c2ccc(Cl)cc2)nc1NCc1ccccc1 | 74%
COc1ccc(-c2cc(C)no2)cc1S(=O)(=O)N1CCOc2ccccc21 | 80%
COc1ccc(CC(=O)Nc2cc(-c3cn4cccnc4n3)ccc2C)cc1OC | 85%
CCCCN(C)CC(O)Cn1cc(/C=C/C(=O)c2ccc(C)cc2)c2ccccc21 (centres undefined) | 15% (active)
COC(=O)c1cc2sc(C)cc2n1Cc1ccccc1 | 83%
CC1=C(C(=O)Nc2ccccc2C)C(c2ccc[nH]2)n2ncnc2N1 (centres undefined) | 99%
O=C(c1ccc(F)cc1)n1nc(-c2ccccc2)nc1NCc1ccco1 | 9% (active)
Cc1cn2c(=O)c(S(=O)(=O)NCCc3ccc(Cl)cc3)c(C)nc2s1 | 88%
Cc1cc(C)n(-c2nc3cc(Cl)ccc3nc2N2CCN(c3cccc(C)c3C)CC2)n1 | -1% (active)
CCn1c(CN2CCOCC2)nc2cc(NC(=O)c3ccc([N+](=O)[O-])cc3)ccc21 | 90%
CCCCOc1ccc(C(=O)N(Cc2nc(-c3ccc(Cl)cc3)no2)C(C)C)cc1 | 85%
Oc1ccc(-c2nc(-c3ccccc3)c(-c3ccc(Br)cc3)[nH]2)cc1 | -2% (active)
CCOc1ccc(C2CC(=O)c3c([nH]c(C(=O)OC4CCCCCC4)c3C)C2)cc1 (centres undefined) | 79%
O=C(C1CCN(S(=O)(=O)c2ccccc2)CC1)N1CCCCC1 | 96%
Cc1oc2c(c(C)cc3oc(=O)c(CC(=O)NCCc4ccccc4)c(C)c32)c1C | 112%
COc1ccc(C(=O)Oc2c(Sc3ccc(C)cc3)c(C)nn2C(C)(C)C)cc1OC | 127%
CCc1ccc(CNC(=O)c2ccc3c(c2)nc2n3CCC(C)C2)cc1 (centres undefined) | 127%
COC(=O)Cn1c(SCCOc2ccccc2Cl)nc2ccccc21 | 81%
CCOC(=O)c1cnc2c(C)cc(C)cc2c1NCCN1CCOCC1 | 53%

SMILES | survival
COc1ccc(CNc2nc(-c3ccc(Cl)cc3)cc(C(F)(F)F)n2)cc1 | -4% (active)
CCN(C(=O)Cc1nc(-c2ccc(OC)cc2)no1)c1cccc(Cl)c1 | 84%
O=C(NC1CCCC1)C(c1ccc(O)cc1)N(C(=O)Cn1nnc(-c2cccs2)n1)C1CCCC1 (centres undefined) | 100%
COc1ccc(CN(CCN)C2CC(C)N(C)CC2C)cc1 (centres undefined) | 105%
CCCCOC(=O)c1cccc(NC(=O)c2cc3ccccc3o2)c1 | 0% (active)
Clc1ccc(CCNc2nc3ccccc3c3nc(-c4ccccc4)nn23)cc1 | 38%
COc1cc(C(c2nnnn2Cc2ccco2)N2CCN(C3CCCC3)CC2)cc(OC)c1OC (centres undefined) | 107%
CCCNC(=O)Cn1nc(-c2ccc(OC)cc2)c2cnc3ccc(F)cc3c21 | 73%
COc1ccc(Cc2nnc(C(=O)NCCCN3CCN(c4ccccc4F)CC3)o2)cc1OC | 87%
Clc1cccc(-n2ncc3c(N4CCCCCC4)ncnc32)c1 | 81%
O=S(=O)(NCCc1csc2nc(-c3ccccc3)nn12)c1cccs1 | 81%
CC1Cc2ccccc2N1S(=O)(=O)c1nnc(NC(=O)c2ccccc2)s1 (centres undefined) | 18%
CCCc1nnc(NC(=O)Cc2coc3ccc(C(C)C)cc23)s1 | 99%
COc1ccc(-c2ccnc3c(-c4ccc(F)cc4)c(C)nn23)cc1OC | 79%
CN1CCN(C(c2ccccc2)c2sc3nc(-c4ccco4)nn3c2O)CC1 (centres undefined) | 59%
CCOc1ccc(NC(=O)Cn2cc(C(=O)C3CC3)c3ccccc32)cc1 | 78%
Clc1ccccc1-c1nnc(-c2ccccc2CNc2ccc(Br)cc2)o1 | 91%
CCc1ccc(NC(=O)CSc2nc3c([nH]c4ccccc43)c(=O)n2-c2ccc(C)cc2)cc1 | 159%
Cc1ccc(C)c(NC(=O)CSc2nc(-c3ccccc3)c(C#N)c(=O)[nH]2)c1 | 113%
Cc1cn2c(=O)cc(COC(=O)c3cccc(NC(=O)c4ccccc4C)c3)nc2s1 | 71%
CCOC(=O)c1ccc(N2CCN(c3cccc(OC)c3)CC2)c(NC(=O)Nc2ccc(OCC)cc2)c1 | -6% (active)

SMILES | survival
COc1cc2ccccc2cc1C(=O)Nc1ccc2oc(-c3cccc(C)c3)nc2c1 | 6% (active)
CC1CCCC(C)N1C(=O)c1ccccc1N (centres undefined) | 108%
CS(=O)(=O)NCC(c1ccco1)N1CCN(c2ccccc2)CC1 (centres undefined) | 83%
COc1cc(C2C(=O)N(C3CCCCC3)CC(=O)N2CCC2=CCCCC2)ccc1OC(C)C (centres undefined) | 135%
COc1cccc2sc(N(Cc3cccnc3)C(=O)Cc3ccccc3)nc12 | 89%
Cc1ccc2nc(/C(C#N)=C/c3ccc(-c4ccc(F)cc4F)o3)[nH]c2c1 | 26%
CCOC(=O)c1ccc(NC(=O)CCCn2c(=O)c3cccn3c3ccccc32)cc1 | 78%
CCOc1cccc(C(=O)N(Cc2ccc(C)o2)C2CCS(=O)(=O)C2)c1 (centres undefined) | 90%
COc1cc2c(c(OC)c1)C(c1cccc(F)c1F)CC(=O)N2 (centres undefined) | 82%
Cc1cccc2c1-c1sc(C(=O)N(C)c3cccc(C(F)(F)F)c3)cc1CO2 | 24%
Cc1c(-c2cccc(NC(=O)Cc3ccccc3)c2)nc2ncccn12 | 73%
Cc1ccccc1Cn1c(COc2ccc(Cl)cc2)nc2ccccc21 | 130%
COC(=O)c1cc2occc2n1Cc1cccc(C)c1 | -1% (active)
O=C(NCc1ccc(Cl)cc1)C(=O)NCC(c1ccco1)S(=O)(=O)c1cccs1 (centres undefined) | 76%
O=C(CS(=O)(=O)c1cccc2nsnc12)N1CCN(c2ccc(F)cc2)CC1 | 97%
COc1ccccc1N1CCN(C(=O)c2nc(-c3ccc(C)cc3)n3c2CCCCC3)CC1 | 85%
COc1ccc(CNC(=O)c2ccc(-c3nc(CSc4ccc(C)cc4)c(C)o3)cc2)cc1OC | -3% (active)
COc1ccccc1C(=O)Nc1ccc2nc(SCC(=O)N(C)c3ccccc3)sc2c1 | 84%
COC(=O)c1c(NC(=O)CCCOc2ccccc2)sc2c1CCC(C)C2 (centres undefined) | 20%
Cc1ccc(C)c2sc(N3CCN(C(=O)c4ccco4)CC3)nc12 | 159%
Cc1ccc(OCCCCn2c(CCNC(=O)C(C)(C)C)nc3ccccc32)cc1 | 76%

SMILES | survival
CCOc1cc(Cl)c(S(=O)(=O)n2cc(C)nc2CC)cc1Cl | -7% (active)
CCOC(=O)Cn1c(=O)n(CC2CCCO2)c2nc(-c3ccccc3)nc(C(N)=O)c21 (centres undefined) | 56%
Cn1cnc2c(=O)oc3ccc(S(=O)(=O)N4CCN(c5cccc(C(F)(F)F)c5)CC4)cc3c21 | 120%
Cc1nc2ccn(Cc3cccs3)c(=O)c2cc1C(=O)NCc1ccc(Cl)cc1 | 22%
Cc1ccc(S(=O)(=O)CCC(=O)N2CCN(c3nc4c(C)c(Cl)ccc4s3)CC2)cc1 | 68%
CCCCc1nn2c(=O)cc(COC(=O)c3ccccc3C)nc2s1 | 72%
N=c1n(CCN2CCCCC2)c2ccccc2n1CC(O)COc1ccc(Cl)cc1Cl (centres undefined) | -3% (active)
Nc1ncc(S(=O)(=O)Nc2ccc(F)cc2F)cn1 | 82%
COc1ccccc1NC(=O)C1=C(C)Nc2c(C(=O)Nc3cccc(C)c3)cnn2C1c1ccccc1Cl (centres undefined) | -6% (active)
O=C(Cn1c(=O)oc2cc(S(=O)(=O)N3CCCC3)ccc21)NCc1ccc(Cl)cc1 | 138%
COc1ccc(Nc2nc(N)nc(CSc3nc4ccccc4s3)n2)cc1 | 35%
CCOc1cccc2sc(=NC(=O)c3ccc(S(=O)(=O)N4CCOCC4)cc3)n(C)c12 | 83%
Cc1ccc(OC(=O)c2cc(-c3ccc(Cl)cc3)on2)c(C)c1 | 93%
CCC(=O)N1CCc2cc(S(=O)(=O)NC(C(=O)NCCc3ccccc3)C(C)C)ccc21 (centres undefined) | 83%
CCn1cc(CCC(=O)NCc2ccccc2OC)c2ccccc21 | 76%
Cc1ccc(CNC(=O)c2cnn3c(C)c(Cc4c(F)cccc4Cl)c(C)nc23)cc1 | 65%
O=C(Nc1cccc(C(F)(F)F)c1)c1cc(-c2ccc(Cl)s2)nc2ccccc12 | 100%
Cc1cccc(-n2ncc3c(Nc4ccc(Oc5ccc(Cl)cc5)cc4)ncnc32)c1 | 88%
O=C(Nc1ccc2[nH]c(=O)c(=O)[nH]c2c1)c1cccc(F)c1 | 140%
CN(C)c1ccc(NC(=O)CSc2nc3ccsc3c(=O)n2CCCCCC(=O)O)cc1 | 70%
CCOC(=O)c1c(NC(=O)c2cc(Cl)ccc2Cl)sc2c1CCCC2 | 76%
